# According to the supplement of paper PMC8728848:
# The entries come from a sample that favours the strongest signals as a whole.
# Columns and labels:
# Test in all cases: glycan array binding signal (z-score within array); higher = stronger binding
# Details in all cases: glycan notation: IUPAC condensed, linker removed
# [1] = molecular target: Fuc(a1-2)Gal(b1-3)GalNAc(b1-3)Gal(a1-4)Gal(b1-4)Glc
# Procedure, shortened: (§1)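 Glycan array data were curated from 3228 arrays in the Consortium for Functional Glycomics database and kept only where the protein sequence was available. Glycan names were converted to IUPAC-condensed notation, and columns mapping to the same glycan were averaged. The binding signal is a within-array Z-score, averaged across arrays of the same protein sequence at different concentrations or buffers and across linkers. Negative Z-scores can be read as non-binding.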
# [2] = molecular target: Fuc(a1-2)Gal(b1-3)GlcNAc(b1-3)[Neu5Ac(a2-6)Gal(b1-4)GlcNAc(b1-6)]Gal(b1-4)Glc
# Procedure, shortened: as §1
# [3] = molecular target: Fuc(a1-2)Gal(b1-3)[Fuc(a1-4)]GlcNAc(b1-2)Man(a1-3)[Fuc(a1-2)Gal(b1-3)[Fuc(a1-4)]GlcNAc(b1-2)Man(a1-6)]Man(b1-4)GlcNAc(b1-4)[Fuc(a1-6)]GlcNAc(b1-4)[Fuc(a1-6)]GlcNAc
# Procedure, shortened: as §1
# [4] = molecular target: Fuc(a1-2)Gal(b1-4)[Fuc(a1-3)]GlcNAc(b1-3)GalNAc
# Procedure, shortened: as §1
# [5] = molecular target: Fuc(a1-2)Gal6S(b1-3)GlcNAc6S
# Procedure, shortened: as §1
# [6] = molecular target: Fuc(a1-2)[Gal(a1-3)]Gal(b1-4)[Fuc(a1-3)]Glc
# Procedure, shortened: as §1
# [7] = molecular target: Fuc(a1-2)[Gal(a1-4)]Gal(b1-4)GlcNAc
# Procedure, shortened: as §1
# [8] = molecular target: Fuc(a1-2)[GalNAc(a1-3)]Gal(b1-3)GalNAc(b1-3)Gal(a1-4)Gal(b1-4)Glc
# Procedure, shortened: as §1
# [9] = molecular target: Fuc(a1-2)[GalNAc(a1-3)]Gal(b1-4)GlcNAc(b1-3)Gal(b1-4)GlcNAc(b1-3)Gal(b1-4)GlcNAc
# Procedure, shortened: as §1
# [10] = molecular target: Fuc(a1-2)[GalNAc(a1-3)]Gal(b1-4)GlcNAc(b1-3)GalNAc
# Procedure, shortened: as §1
# [11] = molecular target: Fuc(a1-2)[GalNAc(a1-3)]Gal(b1-4)[Fuc(a1-3)]GlcNAc(b1-3)GalNAc
# Procedure, shortened: as §1
# [12] = molecular target: Fuc(a1-3)[Gal(b1-4)]GlcNAc(b1-2)Man
# Procedure, shortened: as §1
# [13] = molecular target: Fuc(a1-3)[Gal3S(b1-4)]GlcNAc
# Procedure, shortened: as §1
# [14] = molecular target: Fuc(a1-3)[GalNAc(b1-4)]GlcNAc
# Procedure, shortened: as §1
# [15] = molecular target: Fuc(a1-4)GlcNAc
# Procedure, shortened: as §1
# [16] = molecular target: Gal(b1-3)GalNAc(b1-3)Gal
# Procedure, shortened: as §1
# [17] = molecular target: Gal(b1-3)GlcNAc(b1-3)Gal(b1-4)[Fuc(a1-3)]GlcNAc
# Procedure, shortened: as §1
# [18] = molecular target: Gal(b1-3)[Neu5Ac(b2-6)]GalNAc
# Procedure, shortened: as §1
# [19] = molecular target: Gal(b1-4)Glc6S
# Procedure, shortened: as §1
# [20] = molecular target: Gal(b1-4)GlcNAc(b1-3)Gal(b1-3)GlcNAc
# Procedure, shortened: as §1
# [21] = molecular target: Gal(b1-4)GlcNAc(b1-3)Gal(b1-4)GlcNAc(b1-2)[Gal(b1-4)GlcNAc(b1-3)Gal(b1-4)GlcNAc(b1-6)]Man(a1-6)[Gal(b1-4)GlcNAc(b1-3)Gal(b1-4)GlcNAc(b1-2)Man(a1-3)]Man(b1-4)GlcNAc(b1-4)GlcNAc
# Procedure, shortened: as §1
# [22] = molecular target: Gal(b1-4)GlcNAc(b1-3)Gal(b1-4)[Fuc(a1-3)]GlcNAc(b1-3)Gal(b1-4)[Fuc(a1-3)]GlcNAc
# Procedure, shortened: as §1
# [23] = molecular target: Gal(b1-4)GlcNAc(b1-3)[Gal(b1-4)GlcNAc(b1-6)]Gal(b1-4)GlcNAc
# Procedure, shortened: as §1
# [24] = molecular target: Gal(b1-4)GlcNAc(b1-3)[GlcNAc(b1-6)]Gal(b1-4)GlcNAc
# Procedure, shortened: as §1
# [25] = molecular target: Gal(b1-6)Gal
# Procedure, shortened: as §1
# [26] = molecular target: Gal3S(b1-4)Glc
# Procedure, shortened: as §1
# [27] = molecular target: Gal3S6S(b1-4)GlcNAc6S
# Procedure, shortened: as §1
# [28] = molecular target: GalNAc(b1-3)Gal
# Procedure, shortened: as §1
# [29] = molecular target: GalNAc(b1-3)Gal(a1-4)Gal(b1-4)GlcNAc
# Procedure, shortened: as §1
# [30] = molecular target: GalNAc(b1-6)GalNAc
# Procedure, shortened: as §1
# [31] = molecular target: GlcNAc(b1-3)Gal(b1-4)GlcNAc(b1-3)Gal(b1-4)GlcNAc(b1-2)[GlcNAc(b1-3)Gal(b1-4)GlcNAc(b1-3)Gal(b1-4)GlcNAc(b1-6)]Man(a1-6)[GlcNAc(b1-3)Gal(b1-4)GlcNAc(b1-3)Gal(b1-4)GlcNAc(b1-2)Man(a1-3)]Man(b1-4)GlcNAc(b1-4)[Fuc(a1-6)]GlcNAc
# Procedure, shortened: as §1
# [32] = molecular target: GlcNAc(b1-3)Gal(b1-4)GlcNAc(b1-3)Gal(b1-4)GlcNAc(b1-3)Gal(b1-4)GlcNAc(b1-2)Man(a1-3)[GlcNAc(b1-3)Gal(b1-4)GlcNAc(b1-3)Gal(b1-4)GlcNAc(b1-3)Gal(b1-4)GlcNAc(b1-2)Man(a1-6)]Man(b1-4)GlcNAc(b1-4)GlcNAc
# Procedure, shortened: as §1
# [33] = molecular target: GlcNAc(b1-3)Gal(b1-4)GlcNAc(b1-3)Gal(b1-4)GlcNAc(b1-3)Gal(b1-4)GlcNAc(b1-3)Gal(b1-4)GlcNAc(b1-2)Man(a1-3)[GlcNAc(b1-3)Gal(b1-4)GlcNAc(b1-3)Gal(b1-4)GlcNAc(b1-3)Gal(b1-4)GlcNAc(b1-3)Gal(b1-4)GlcNAc(b1-2)Man(a1-6)]Man(b1-4)GlcNAc(b1-4)[Fuc(a1-6)]GlcNAc
# Procedure, shortened: as §1
# [34] = molecular target: GlcNAc(b1-3)[GlcNAc(b1-6)]Gal(b1-4)GlcNAc
# Procedure, shortened: as §1
# [35] = molecular target: Kdn(a2-3)Gal(b1-3)GalNAc
# Procedure, shortened: as §1
# [36] = molecular target: Man(a1-3)[Man(a1-6)]Man
# Procedure, shortened: as §1
# [37] = molecular target: Man(a1-3)[Man(a1-6)]Man(a1-6)[Man(a1-3)]Man
# Procedure, shortened: as §1
# [38] = molecular target: Man(a1-6)Man
# Procedure, shortened: as §1
# [39] = molecular target: Neu5Ac(a2-3)Gal(b1-3)]Neu5Ac(a2-3)Gal(b1-4)]GlcNAc
# Procedure, shortened: as §1
# [40] = molecular target: Neu5Ac(a2-3)Gal(b1-4)Glc
# Procedure, shortened: as §1
# [41] = molecular target: Neu5Ac(a2-3)Gal(b1-4)GlcNAc(b1-3)Gal
# Procedure, shortened: as §1
# [42] = molecular target: Neu5Ac(a2-3)Gal(b1-4)GlcNAc(b1-3)Gal(b1-4)[Fuc(a1-3)]GlcNAc
# Procedure, shortened: as §1
# [43] = molecular target: Neu5Ac(a2-3)Gal(b1-4)GlcNAc(b1-3)GalNAc
# Procedure, shortened: as §1
# [44] = molecular target: Neu5Ac(a2-3)Gal(b1-4)[Fuc(a1-3)]GlcNAc(b1-3)Gal(b1-4)GlcNAc
# Procedure, shortened: as §1
# [45] = molecular target: Neu5Ac(a2-3)Gal(b1-4)[Fuc(a1-3)]GlcNAc(b1-3)GalNAc
# Procedure, shortened: as §1
# [46] = molecular target: Neu5Ac(a2-3)[GalNAc(b1-4)]Gal(b1-4)GlcNAc(b1-3)GalNAc
# Procedure, shortened: as §1
# [47] = molecular target: Neu5Ac(a2-6)Gal(b1-4)GlcNAc
# Procedure, shortened: as §1
# [48] = molecular target: Neu5Ac(a2-6)Gal(b1-4)GlcNAc(b1-2)Man(a1-3)[GlcNAc(b1-2)Man(a1-6)]Man(b1-4)GlcNAc(b1-4)GlcNAc
# Procedure, shortened: as §1
# [49] = molecular target: Neu5Ac(a2-6)Gal(b1-4)GlcNAc(b1-3)Gal(b1-4)GlcNAc(b1-3)[Neu5Ac(a2-6)Gal(b1-4)GlcNAc(b1-3)Gal(b1-4)GlcNAc(b1-6)]GalNAc
# Procedure, shortened: as §1
# [50] = molecular target: Neu5Ac(a2-6)Gal(b1-4)GlcNAc(b1-3)Gal(b1-4)GlcNAc(b1-6)[Gal(b1-3)]GalNAc
# Procedure, shortened: as §1
# [51] = molecular target: Neu5Ac(a2-8)Neu5Ac(a2-3)Gal(b1-4)GlcNAc
# Procedure, shortened: as §1
# [52] = molecular target: Neu5Ac(a2-8)Neu5Ac(a2-8)Neu5Ac(a2-3)Gal(b1-4)Glc
# Procedure, shortened: as §1
# [53] = molecular target: Neu5Gc(a2-3)Gal(b1-4)GlcNAc
# Procedure, shortened: as §1
# [54] = molecular target: Neu5Gc(a2-8)Neu5Ac(a2-3)Gal(b1-4)GlcNAc
# Procedure, shortened: as §1
binder,measurement,setting,value
GS13814A-bth-462-26-462 (Bacteroides thetaiotaomicron) (protein) DDRDNLMVNDQIGLLHSTYTETEIFRGMDTPYQLFVIKSGKGKQETEVSISVDETVLQSYNTDNGTSIQLLPSDCYTILQPALRLNDSDYRKAFDIKWNADRLSDLLSTGKEYGLPIQMSVVQNFISADDERLKTIIVPTIKEPYLQMDVPGMSPVTDFMPTFGDLNERELFVKIRTNYSNDEDISFQIEVDPQLVIDYNTAHGTAYKMLPESSFTVDNKGVILTGMKETFIKIKYHKKGLIPEEGTYLFGDYVLPLRITSVSKYGISPDAASKLYTVKFQPDPIDKKGWSVIDFNNCCTQDGGWYLNMGWGVESLIDNNPGTQWLCRWDVKEPLPYYFVFDMGKEYTLFRFGFANPVAPAAHVWAGTSKAGYVEASIDNENWVKLKDWTSPKIGEPNVNMDVPATQARYIRFVITDTYPTYDGLRVSLGEVYAWGM,glycan array binding signal (z-score),[1],-0.308
same,glycan array binding signal (z-score),[2],-0.718
same,glycan array binding signal (z-score),[3],0.703
same,glycan array binding signal (z-score),[4],2.19
same,glycan array binding signal (z-score),[5],3.15
same,glycan array binding signal (z-score),[6],0.027
same,glycan array binding signal (z-score),[7],1.11
same,glycan array binding signal (z-score),[8],1.01
same,glycan array binding signal (z-score),[9],-0.363
same,glycan array binding signal (z-score),[10],-0.276
same,glycan array binding signal (z-score),[11],2.42
same,glycan array binding signal (z-score),[12],0.981
same,glycan array binding signal (z-score),[13],1.23
same,glycan array binding signal (z-score),[14],2.12
same,glycan array binding signal (z-score),[15],14.3
same,glycan array binding signal (z-score),[16],0.61
same,glycan array binding signal (z-score),[17],0.725
same,glycan array binding signal (z-score),[18],-0.165
same,glycan array binding signal (z-score),[19],-0.019
same,glycan array binding signal (z-score),[20],-0.895
same,glycan array binding signal (z-score),[21],-0.241
same,glycan array binding signal (z-score),[22],0.104
same,glycan array binding signal (z-score),[23],-0.298
same,glycan array binding signal (z-score),[24],-0.604
same,glycan array binding signal (z-score),[25],0.332
same,glycan array binding signal (z-score),[26],-0.952
same,glycan array binding signal (z-score),[27],2.45
same,glycan array binding signal (z-score),[28],-0.506
same,glycan array binding signal (z-score),[29],2.74
same,glycan array binding signal (z-score),[30],-0.44
same,glycan array binding signal (z-score),[31],0.296
same,glycan array binding signal (z-score),[32],-0.256
same,glycan array binding signal (z-score),[33],1.41
same,glycan array binding signal (z-score),[34],-0.285
same,glycan array binding signal (z-score),[35],0.216
same,glycan array binding signal (z-score),[36],0.087
same,glycan array binding signal (z-score),[37],-1
same,glycan array binding signal (z-score),[38],0.563
same,glycan array binding signal (z-score),[39],2.12
same,glycan array binding signal (z-score),[40],2.85
same,glycan array binding signal (z-score),[41],-0.359
same,glycan array binding signal (z-score),[42],-1.35
same,glycan array binding signal (z-score),[43],-0.818
same,glycan array binding signal (z-score),[44],2.69
same,glycan array binding signal (z-score),[45],2.14
same,glycan array binding signal (z-score),[46],-1.22
same,glycan array binding signal (z-score),[47],-0.069
same,glycan array binding signal (z-score),[48],0.48
same,glycan array binding signal (z-score),[49],-1.35
same,glycan array binding signal (z-score),[50],-0.806
same,glycan array binding signal (z-score),[51],-1.27
same,glycan array binding signal (z-score),[52],-1.35
same,glycan array binding signal (z-score),[53],1.47
same,glycan array binding signal (z-score),[54],-0.879
